Screening data from PubChem.
KCC2 mod: KCC2 (human) Cl- transport modulation | KCC2 cells, thallium flux FluoZin-2 fluorescence | Q9H2X9 | AID 1456 | 2.2% of 190,000 active | B-score of Tl+ flux slope (higher = more flux/activation; lower = inhibition) at 10 µM;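 active = thallium flux slope and its plate-corrected score both differing from the plate sample mean at a set confidence after two filtering rounds, in either direction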;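 note: slope of fluorescence scaled to starting intensity during 10 to 20 s after thallium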
Target sequence (Q9H2X9 whole entry, looked up): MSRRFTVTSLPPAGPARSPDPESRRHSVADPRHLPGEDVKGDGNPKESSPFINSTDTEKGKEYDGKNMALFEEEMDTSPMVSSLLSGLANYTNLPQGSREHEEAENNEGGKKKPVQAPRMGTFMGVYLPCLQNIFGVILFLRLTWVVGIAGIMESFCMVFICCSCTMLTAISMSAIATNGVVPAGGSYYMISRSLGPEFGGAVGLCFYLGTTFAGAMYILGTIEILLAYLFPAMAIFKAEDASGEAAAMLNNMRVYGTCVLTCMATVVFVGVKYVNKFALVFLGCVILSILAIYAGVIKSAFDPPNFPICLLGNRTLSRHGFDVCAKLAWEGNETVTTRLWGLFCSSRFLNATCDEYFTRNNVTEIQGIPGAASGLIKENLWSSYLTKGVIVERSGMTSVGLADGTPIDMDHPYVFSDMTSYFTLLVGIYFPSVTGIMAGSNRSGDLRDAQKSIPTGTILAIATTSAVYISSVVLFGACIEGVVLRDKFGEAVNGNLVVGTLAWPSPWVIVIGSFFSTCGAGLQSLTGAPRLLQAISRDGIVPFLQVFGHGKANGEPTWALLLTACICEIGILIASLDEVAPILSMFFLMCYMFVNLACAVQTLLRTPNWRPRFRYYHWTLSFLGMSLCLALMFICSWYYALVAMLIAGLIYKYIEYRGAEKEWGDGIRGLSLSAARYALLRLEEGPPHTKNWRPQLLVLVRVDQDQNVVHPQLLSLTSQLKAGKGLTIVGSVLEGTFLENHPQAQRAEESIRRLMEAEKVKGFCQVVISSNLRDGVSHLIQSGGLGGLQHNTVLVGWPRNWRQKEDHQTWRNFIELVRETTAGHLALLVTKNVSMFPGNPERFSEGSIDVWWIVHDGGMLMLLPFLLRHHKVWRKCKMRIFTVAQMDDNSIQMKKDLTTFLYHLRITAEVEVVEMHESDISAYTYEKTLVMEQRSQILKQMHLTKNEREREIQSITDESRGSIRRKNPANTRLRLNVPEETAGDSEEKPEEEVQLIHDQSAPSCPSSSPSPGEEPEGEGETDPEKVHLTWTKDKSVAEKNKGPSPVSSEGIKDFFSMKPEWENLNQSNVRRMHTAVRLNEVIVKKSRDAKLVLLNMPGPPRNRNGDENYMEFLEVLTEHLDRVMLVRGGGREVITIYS
Arbovirus anti: blocks arbovirus infection; arbovirus infection cell-based antiviral screen; inhibition, % at 10 µM; 0.37% of 200,000 active; AID 1251; in the data active = inhibition above about 30%
Measles CPE: protection of cells from measles virus; Measles virus-infected cells, CPE protection, absorbance; protection (pct of control), % at 4 µM; 1.5% of 140,000 active; in the data active = protection mostly above about 24%, no sharp cut-off; inactive = mostly below about 26%
ROMK mod: modulators of human ROMK potassium channel; 2% of 130,000 active; B-score at 10 µM; P48048; AID 1918; Tet-inducible ROMK, thallium flux fluorescence; actives lie on both sides;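 active = signal ratio slope over the read window, or its plate-corrected B-score, at least 3 SD from the plate mean, either direction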;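 note: B-score of the F/F0 ratio slope over 7 to 12 s after thallium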
HSV replic up: HSV replication enhancement | 0.005% of 220,000 active | maximum fold increase | HSV replication augmentation in cells, fold increase; in the data active = maximum fold increase above about 1.5; inconclusive = no clear call, values can overlap the other calls; tested in PC3 cells
An asterisk follows results filed as active; i = inactive; ? = inconclusive; / = no result given. This is a sample that favours compounds with a hit; in the whole collection about 4% have one here.

SMILES	KCC2 mod	Arbovirus anti	Measles CPE	ROMK mod	HSV replic up
O=C1CN(C(=O)COC(=O)CCSc2ccccc2Cl)c2ccccc2N1	-0.63	3	27*	0.44	/
CCN(CC)C(=O)CSC1=N/C(=C/c2ccco2)C(=O)N1c1ccc(OC)c(Cl)c1	-2	37*	12	-0.22	i
CCOC(=O)c1c(CC(C)C)csc1/N=C/C1C(=O)CCCC1=O	0.057	5	/	1	i
CCn1c(O)c(N=NC(=O)CNc2cccc(C)c2)c2ccccc21	5.6*	-16	10	/	i
O=C(Nc1ccc(S(=O)(=O)Nc2ncccn2)cc1)c1cccc(S(=O)(=O)N2CCCC2)c1	-0.68	/	/	/	i
Oc1ccc(C=Nc2ccccc2-c2nc3ccccc3[nH]2)c(O)c1	0.16	0	9	/	i
O=C(Nc1nnc(-c2ccc(Cl)cc2)o1)C1=COCCO1	9.4*	2	5	-1	i
CC[n+]1c(C)n(-c2ccccc2)c2ccc(C(=O)OC)cc21	/	6	/	-0.4	i
Cc1ccc(-c2cn(-c3ccccc3)c(SCC(=O)NC3CCS(=O)(=O)C3)n2)cc1C (centres undefined)	12*	-7	4	-0.48	i
CC1(c2cc([N+](=O)[O-])cc([N+](=O)[O-])c2)CC(C)(C)N(C(=O)c2ccccc2)c2ccccc21 (centres undefined)	/	-2	5	/	i
COC(=O)[C@@H]1CCCN1C(=O)[C@@H](NC(=O)OC(C)(C)C)C(C)C	/	/	/	/	i
CC(C)Sc1nsc2nc(=O)c(/C=C3\C=Nc4ccccc43)c(N)n12	-1.7	34*	/	1	i
O=C(O)CSc1nnc(CNc2cccc(C(F)(F)F)c2)n1Cc1ccco1	0.41	34*	3	/	i
CC1CCCC(C)N1C(=O)CSc1nnc(NC(=O)Cc2cccs2)s1 (centres undefined)	/	11	46*	0.094	i
CCn1c(C(=O)N2CCc3ccccc3C2)cc2oc3ccccc3c21	-0.016	-4	23	0.25	i
CN(CC(=O)Nc1ccc(S(=O)(=O)N2CCCC2)cc1)Cc1c(F)cccc1Cl	-0.81	3	/	-0.073	i
Cc1ccc(C2Nc3ccc4ccccc4c3C3=C2C(=O)CC(C)(C)C3)o1 (centres undefined)	-0.16	-20	10	-1.1	i
Clc1ccc(C2=CSC3=NCCN23)cc1Cl	0.39	-23	54*	/	i
CC1CC(C)(C)CC2(C1)NC(=O)N(CC(=O)NC1CCCc3ccccc31)C2=O (centres undefined)	0.073	2	2	0.32	i
CC1Cc2ccccc2N1C(=O)C1CCCN(S(=O)(=O)c2cccc3nsnc23)C1 (centres undefined)	-0.11	-7	17	-3.1*	i
COc1cccc(S(=O)(=O)N2CCN(c3ccccc3F)CC2)c1	-0.086	10	34*	-1.4	i
Cc1cccc(NC(=S)NNC(=O)c2cccc([N+](=O)[O-])c2)c1	-0.035	/	/	-1.1	i
CCOC(=O)N1CCN(C(=O)c2sc3nc(-c4ccc(F)cc4)cn3c2C)CC1	-0.79	9	20	/	/
O=C1/C(=C\c2ccco2)SC(=S)N1c1ccc(O)cc1	-0.14	3	39*	-0.74	i
Cc1c(C(=O)N2CCCC2)oc2c1-c1[nH]ncc1CC2	0.45	-7	31*	-0.64	i
SMILES	KCC2 mod	Arbovirus anti	Measles CPE	ROMK mod	HSV replic up
Cc1ccc(/C=C/C(=O)Nc2nnc(C)s2)o1	-1	-2	20*	1.1	i
Cc1noc(C)c1COC(=O)Cc1ccc(Cl)c(Cl)c1	-1.3	3	40*	-0.96	/
CC(C)C1Cc2c(sc3[nH]c(=S)n(Cc4ccccc4)c(=O)c23)CO1 (centres undefined)	19*	-19	3	9.3*	/
CN(NC1OC(=O)c2ccccc21)c1ccccc1[N+](=O)[O-] (centres undefined)	/	/	/	/	i
CCC(C)N1C(=O)CN(C2CCCCCC2)C(=O)C1c1ccccc1F (centres undefined)	-0.58	-9	/	-0.049	i
Cc1ccc(S(=O)(=O)N(C)CC(O)Cn2c3ccccc3c3ccccc32)cc1 (centres undefined)	0.8	-48	39*	/	i
COc1ccnc(N=CNOCc2ccc(Cl)cc2)c1C#N	/	/	/	/	i
CCC(C(=O)NC(C)(C)C)N(C(=O)Cn1nnc(-c2cccs2)n1)c1cnc2ccccc2c1 (centres undefined)	-0.39	2	80*	/	i
CCSc1nnc(N(CCC#N)CCC#N)s1	1.2	-9	13	-5*	i
CC(=O)Nc1ccc(Nc2cc(C(C)C)nc3c(-c4ccccc4)c(C)nn23)cc1	-0.7	/	/	0.0044	i
N#CSCC(=O)c1cccc2ccccc12	12*	-9	9	/	i
Oc1ccc(Br)cc1-c1nc2cnccn2c1NC1CCCC1	1.1	62*	11	-1.2	i
O=C(COc1ccc(Br)cc1Cl)NC(=S)N1CCc2ccccc21	23*	-8	6	/	i
O=C(CCc1nnc(-c2ccc3c(c2)OCO3)o1)NC(c1cccnc1)C(F)(F)F (centres undefined)	-0.022	1	/	1.1	i
CC(=O)Nc1ccc(S(=O)(=O)NCc2csc(-c3cccnc3)n2)cc1	3.2*	16	13	0.16	i
CC(=C\c1ccco1)/C=C(\C#N)C(=O)NCCc1c[nH]c2ccccc12	1	-4	2	/	i
CCC(=O)Nc1ccc2c(c1)ncn2C	/	4	/	0.18	i
CNc1sc(C(=O)c2ccc(F)cc2)c(N)c1-c1nc2ccccc2s1	9.9*	-5	7	/	i
COc1cccc(Cn2cc(C(=O)NCCN(C)C)nn2)c1	1.1	6	/	/	i
CCCCN1CCCC1CNC(=O)c1cc(C#N)c2ccccc2c1OC (centres undefined)	0.039	-6	/	/	i
Clc1ccc(-c2nc3ccccc3n2OCc2ccccc2)cc1	0.58	13	39*	/	i
COc1cc(C2CC(=O)Nc3n[nH]c(-c4ccccc4)c32)cc(OC)c1OC (centres undefined)	-0.35	/	/	/	i
CCC(=O)Nc1ccc2nc(C3CC3)n(Cc3ccccc3)c(=O)c2c1	0.052	-11	10	/	/
COC(=O)c1nnn(-c2cc(Cl)cc(Cl)c2)c1C(=O)OC	-0.13	/	/	/	i
O=C(Nc1ccc2[nH]c(=S)sc2c1)c1ccccc1	44*	3	7	-0.046	i
SMILES	KCC2 mod	Arbovirus anti	Measles CPE	ROMK mod	HSV replic up
CNc1nc(-c2ccccc2)cc(C)c1S(C)(=O)=O	-0.99	0	/	0.15	i
CCN1CCN(C(c2ccccc2F)c2nnnn2Cc2ccc3c(c2)OCO3)CC1 (centres undefined)	/	1	1	-2.2*	i
C=CCn1c(CSCc2ccc(Cl)cc2)nnc1SCC(=O)NCc1ccccc1	-1.9	16	18	-3*	i
Cc1ccc(S(=O)(=O)CCC(=O)OCC(=O)c2ccc(C)c(C)c2)cc1	-1.2	-1	30*	/	i
CCc1ccc(N2C(=O)Nc3ccccc3C2(O)C(=O)N2CCN(c3ccccn3)CC2)cc1 (centres undefined)	1.4	12	/	0.51	i
COc1ccc(C(=O)Nc2cc(Cl)ccc2OC(=O)c2ccc(OC)cc2)cc1	-0.017	17	4	/	i
O=C(NC(=S)Nc1nc2c(ccc3ccccc32)s1)c1cccs1	17*	20	14	0.025	i
Cc1c(NC(=O)CSc2nnc3c4ccccc4n(CCc4ccccc4)c3n2)c(=O)n(-c2ccccc2)n1C	-0.33	4	37*	/	i
O=C(Nc1nnc(SCc2cccc3ccccc23)s1)C1COc2ccccc2O1 (centres undefined)	-0.36	20	28	/	i
CC(C)CNC(=O)c1cccc(NC(=O)c2ccco2)c1	/	-3	22*	-0.77	i
O=C(NC12CC3CC(CC(C3)C1)C2)N1CCN(C2CCCCC2)CC1	1.1	3	/	-0.73	i
